Assay outcomes from PubChem BioAssay.
BAZ2B inh = blocks human BAZ2B; 360,000 tested, 4.4% active; AID 504333; Potency, µM (top dose mostly 114 µM), usual class: inhibitors; AlphaScreen BAZ2B-H3K14Ac peptide displacement; Q9UIF8; further: nearly all actives have a fitted effect of over 60% in size
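BAZ2B (50 nM) with biotin-H3(5-23)K14Ac peptide (50 nM) in PBS pH 7.4, 0.01% Tween-20, preformed 30 min, then compound 30 min at room temperature; top concentration 110uM. AlphaScreen streptavidin donor/nickel chelate acceptor beads (10 ug/mL final), 20 min dark, signal read.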
PLK1 PBD block = PLK1 (human) polo-box domain binding inhibition; P53350; Plk1 PBD binding of FITC phosphopeptide, fluorescence polarization; Potency, µM, usual class: inhibitors; 360,000 tested, 2.8% active; further: series mostly up to about 57 µM; nearly all actives have a fitted effect of over 65% in size
Sfp inh = inhibitors of Bacillus subtilis Sfp phosphopantetheinyl transferase. Q9F4F7. 310,000 tested, 3.5% active. Potency, µM, actives largely listed as inhibitors. Biochemical Sfp PPTase activity, qHTS;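 further: the enzyme is Sfp with the accession as filed and its product quenches rhodamine fluorescence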
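Compounds were incubated with enzyme (final 15 nM) for 15 min at room temperature before substrate addition started the reaction. Fluorescence at 525 nm excitation, 598 nm emission was recorded immediately and after 30 minutes.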
HP1b binding inh = inhibitors of HP1-beta chromodomain binding to methylated histone tails | 390,000 tested, 0.56% active | P83916 | Potency, µM (titrated, usually from 114 µM), hits mostly inhibitors | AlphaScreen HP1-beta / biotin-H3K9me3 peptide binding; further: nearly all actives have a fitted effect of over 70% in size
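Compound inhibition of the preformed complex between 50 nM HP1-beta and 50 nM biotinylated H3K9me3 peptide was read by AlphaScreen. Buffer was PBS pH 7.4 with 0.01% Tween-20. Incubations ran 30 min at room temperature, with 10 ug/mL donor/acceptor beads.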
JMJD2A Tudor = inhibitors of human JMJD2A Tudor domain; O75164; AlphaScreen JMJD2A-Tudor / H3K4me3 peptide binding; Potency, µM (top dose mostly 114 µM), hits mostly inhibitors; 390,000 tested, 4.4% active; further: nearly all actives have a fitted effect of over 50% in size
G9a block = blocks human histone lysine methyltransferase G9a | Q96KQ7 | G9a H3K9 monomethylation, AlphaScreen, 2 h | Potency, µM (series often up to 102 µM), actives largely listed as inhibitors | 350,000 tested, 8.8% active; further: nearly all actives have a fitted effect of over 75% in size
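AlphaScreen detection with an anti-monomethyl H3K9 antibody quantified product after a 2 h room-temperature reaction containing 500 nM biotinylated H3K9 peptide, 20 µM SAM and 20 nM enzyme, which had been preincubated 15 min with compound.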
Of the large screens only hits and unclear results are named; the others gave an inactive call; ! = not active in a repeat. Shown are actives, neighbours in structure and some others; about 12% of the full set was active somewhere. The call rests on the fitted dose curve; in most records, active means well fitted curve in the direction sought with a large enough effect; inconclusive means small, poorly fitted or top-dose-only effect, or another doubt; inactive means no such curve, though single readings can be large; an effect the other way counts as inactive or inconclusive.

COc1ccc(-n2c(=S)[nH]c3cc(C(=O)NCc4cccnc4)ccc3c2=O)cc1	none
Cc1ccc(CNC(=O)CNC(=O)[C@@H]2Cc3ccccc3CN2)cc1	BAZ2B inh inconclusive, G9a block inconclusive
COc1ccc(CN2CCN(c3ccccc3OC)CC2)c(OC)c1	BAZ2B inh inconclusive, JMJD2A Tudor 20µM
Oc1ccccc1C1NN=C(c2ccccc2)S1 (stereo not given)	BAZ2B inh 18µM, PLK1 PBD block inconclusive (no result: G9a block)
Cc1ccc(CN(C(=O)c2ccc(Cl)c([N+](=O)[O-])c2)C2CCS(=O)(=O)C2)o1 (stereo not given)	PLK1 PBD block 24µM, JMJD2A Tudor inconclusive
O=C(Nc1cc(Sc2ccccn2)cc([N+](=O)[O-])c1)c1ccc([N+](=O)[O-])cc1	BAZ2B inh inconclusive, PLK1 PBD block 1.1µM, JMJD2A Tudor 3.2µM
CC12CC(NC(=O)N1c1cccc(C(=O)N3CCCCC3)c1)c1ccccc1O2 (stereo not given)	none
Cc1ccc(OCCCCn2cnc3ccccc32)cc1	Sfp inh 40µM, G9a block inconclusive
COC(=O)c1c(N)sc(C(=O)N2CCOCC2)c1C	none
Cc1ccc2nc3c(cc(C#N)c(=O)n3-c3nnc(SCc4ccc(F)cc4)s3)c(=O)n2c1	none (no result: PLK1 PBD block, Sfp inh)
Cc1noc(C)c1C(=O)N1CCC2(CC1)CN(c1ccccc1)C2	none (no result: BAZ2B inh, PLK1 PBD block, HP1b binding inh, JMJD2A Tudor)
FC(F)(F)c1ccccc1CN1CCCC(N2CCN(c3ccccc3)CC2)C1 (stereo not given)	BAZ2B inh inconclusive (no result: G9a block)
CN(C)S(=O)(=O)c1cc(NC(=O)c2ccc(-n3ccnc3)c([N+](=O)[O-])c2)ccc1Cl	G9a block 44.7µM
Brc1ccc(C2=Nc3cccc4cccc(c34)N2)o1	BAZ2B inh inconclusive, HP1b binding inh 45µM, JMJD2A Tudor inconclusive, G9a block 16µM
COc1cc(OCc2ccc(C)cc2)ccc1CNC[C@H]1O[C@@H](n2cnc(C(N)=O)n2)[C@H](O)[C@@H]1O	none (no result: BAZ2B inh, Sfp inh, G9a block)
COc1cc(OC)cc(-c2nnc3n2N=C(c2ccccc2OC)CS3)c1	JMJD2A Tudor inconclusive (no result: BAZ2B inh, PLK1 PBD block, HP1b binding inh, G9a block)
COc1ccc(OC)c(S(=O)(=O)Nc2ccc(O)c3ccccc23)c1	BAZ2B inh 45µM, PLK1 PBD block inconclusive, Sfp inh 20µM, HP1b binding inh 71µM, JMJD2A Tudor inconclusive, G9a block 5.6µM
CCOC(=O)N1CCN(C(=O)CCn2c(=S)[nH]c3ccsc3c2=O)CC1	BAZ2B inh inconclusive, Sfp inh 56µM, JMJD2A Tudor inconclusive, G9a block 45µM
COc1ccc(-n2nnnc2SCC(=O)N2CCN(C(=O)c3ccco3)CC2)cc1OC	PLK1 PBD block 19µM, JMJD2A Tudor inconclusive
S=c1[nH]nc(Cc2cccs2)n1-c1cccc2ccccc12	Sfp inh inconclusive, JMJD2A Tudor 39.8µM, G9a block 1.78µM
CCOC(=O)Cn1nnnc1CN(Cc1ccc(OC)cc1)Cc1cc2cc(C)ccc2[nH]c1=O	Sfp inh 71µM, G9a block inconclusive
CCC1(C)Cc2[nH]c(=O)c(C#N)cc2CO1 (stereo not given)	none
CCOc1ccc(CN2CCNC(=O)C2CC(=O)NCc2cc(C)n(C)n2)cc1 (stereo not given)	G9a block 40µM
Cc1ccc2c(c1)C(=O)C(=O)N2CC1COc2ccccc2O1 (stereo not given)	BAZ2B inh inconclusive, PLK1 PBD block inconclusive, HP1b binding inh inconclusive, JMJD2A Tudor inconclusive, G9a block 50µM
Fc1ccc(CN2CCN(c3ncnc4scc(-c5ccc(F)cc5)c34)CC2)cc1	BAZ2B inh inconclusive, JMJD2A Tudor inconclusive
O=C1ON=C(c2ccccc2)/C1=C/c1cccnc1	G9a block 45µM
